# High-throughput results (PubChem BioAssay)
# PGE2 EP2 inh: blocks the human prostaglandin E2 receptor EP2; C6 glioma cells expressing human EP2, cAMP TR-FRET; cells stimulated with saturating PGE2; inhibition, % at 25 µM; hit rate 0.52% among 260,000;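 active = percent inhibition above 40 after rounding to a whole number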;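 note: rat C6 glioma host cells with rolipram phosphodiesterase inhibitor present; the protocol text gives 20 µM as final concentration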
# Target sequence (P43116 whole entry, looked up): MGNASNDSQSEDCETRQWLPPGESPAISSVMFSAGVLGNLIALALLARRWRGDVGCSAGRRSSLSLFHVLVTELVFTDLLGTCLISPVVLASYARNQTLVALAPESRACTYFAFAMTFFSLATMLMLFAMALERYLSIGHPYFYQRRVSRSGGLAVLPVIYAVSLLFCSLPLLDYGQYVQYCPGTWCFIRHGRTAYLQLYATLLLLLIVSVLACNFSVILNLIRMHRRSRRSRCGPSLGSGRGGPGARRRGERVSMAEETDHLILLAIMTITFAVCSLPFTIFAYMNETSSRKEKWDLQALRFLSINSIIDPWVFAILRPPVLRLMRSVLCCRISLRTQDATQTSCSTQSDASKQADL
# EP2 modulator: modulates human prostaglandin E2 receptor EP2 signaling. P43116. induction, % at 25 µM. hit rate 0.83% among 260,000. EP2-expressing cells, cAMP HTRF FRET, PGE2 co-stimulation. AID 940;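 active = compounds whose cAMP rise, as percent of the full-agonist control response, exceeds 60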;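 note: rat C6 glioma line stably carrying human EP2 under a CMV promoter; the protocol text gives 20 µM as final concentration; 100% = response of wells given 1 µM PGE2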
# CHT block: human CHT choline transport inhibition. CHT-expressing cells, membrane potential dye, choline response; stronger effect = lower value. hit rate 0.86% among 310,000. B-score at 10 µM. AID 488975;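 active = B-score over 3 SD under the library average, and starting fluorescence ratio not unusually high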;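 note: choline stimulus applied at its EC90 after an EC20 pre-addition; B-score computed on integrated fluorescence ratio after choline addition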
# CHT allo act: allosterically activates the human high affinity choline transporter. Q9GZV3. CHT-expressing cells, membrane potential dye, choline EC20; stronger effect = higher value; LV-AA mutant CHT in HEK293 cells. B-score at 10 µM. hit rate 0.49% among 310,000;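 active = initial fluorescence not abnormally high and integrated response B-score, plate-corrected, over 3 SD above library mean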
# CHT inh conf: confirmation of human choline transporter CHT inhibitors; CHT activity remaining % of control (stronger effect = lower value), % at 10 µM; shares compounds with CHT block; hit rate 70% among 2,400; CHT-expressing cells, choline membrane potential dye; LV-to-AA substituted CHT, HEK293 cells;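 active = choline transporter activity left, mean of duplicates at 10 µM, below buffer-only control mean minus 3 SD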;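 note: depolarization triggered by choline at its EC90 following an EC20 pre-addition; 0% = hemicholinium-3 full block and 100% = buffer-only control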
# HEK293 MPD ctr: counter-screen for CHT inhibitors: effect in parental HEK293 cells. shares compounds with CHT block. membrane potential dye, choline response; active = decrease or increase beyond buffer ±3SD. membrane potential ratio readout (active if shifted either direction beyond buffer ±3SD; no single direction) at 10 µM. hit rate 4% among 2,400. AID 493222;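 note: parental cells lack the transporter so any hit is non-specific; ratio is peak minus trough fluorescence over baseline after EC90 choline challenge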
# Active calls of the source: *; i = inactive; . = no result shown. Most compounds without a hit are left out; they make up all but 2.1% or so of the library.
SMILES,PGE2 EP2 inh,EP2 modulator,CHT block,CHT allo act,CHT inh conf,HEK293 MPD ctr
COc1ccc2c(c1)c(C(=O)CNc1nc(C)cs1)c(C)n2C,7,10,-5*,i,38%*,2.7*
O=C(Nc1cccc(CNCCc2c[nH]c3ccccc23)c1)c1ccccc1Cl,.,.,-6.3*,i,31%*,i
O=C(O)CN1C(=O)/C(=C/C=C/c2ccccc2)SC1=S,7,44,-8.5*,i,40%*,i
Cc1cc(/C=N/NC(=O)C(=O)NCc2ccccn2)c(C)n1-c1ccccc1,5,-4,-7*,i,34%*,i
O=C(CCCc1nc2ccccc2s1)Nc1ccc(N2CCOCC2)cc1,5,-50,-6.7*,i,i,i
N#C/C(=C(/O)CCl)c1nc(-c2ccccc2)cs1,16,-3,-8.4*,i,-32%*,i
Cc1nc(-c2ccccc2)c(CC(=O)NCc2nc(-c3ccccc3)no2)s1,5,-61,.,.,.,.
CCCNC(=O)c1ccccc1NC(=O)c1ccc2c(c1)NC(=O)C(C)S2 (stereo unspecified),.,.,-5.9*,i,65%*,i
O=C(CS(=O)(=O)Nc1ccc(F)cc1Cl)Nc1ccc(F)cc1Cl,.,.,-11*,i,66%*,i
COc1cc2c(cc1OC)-c1cc(NC3CCCCCC3)nc(=O)n1CC2,17,18,-5.1*,i,23%*,i
c1ccc(-c2ccccc2OCc2nnc3n2CCC3)cc1,2,28,-5.3*,i,60%*,i
COC(=O)CSc1nnc(-c2ccc(NS(=O)(=O)c3ccccc3)cc2)o1,28,-1,-5.9*,i,39%*,i
CCc1ncc(CN2CCC(O)(c3ccc4c(c3)OCO4)CC2)cn1,6,31,.,.,.,.
CCN(CC)CCNC(=O)c1cn(CC)c2ccc(S(=O)(=O)N(C)C3CCCCC3)cc2c1=O,.,.,i,i,.,.
CCC1CCCCN1CCCNC(=O)c1ccc(N2CCOCC2)c(NS(=O)(=O)c2ccc(OC)cc2)c1 (stereo unspecified),6,10,-6.8*,i,42%*,i
CCC(CN1CCCCC1)NC(=O)Cc1sc(C)nc1-c1ccccc1 (stereo unspecified),5,-39,.,.,.,.
CC(CN1CCN(C)CC1)OC(=O)c1ccccc1Cl (stereo unspecified),.,-15,-8.3*,i,12%*,i
COc1ccc(C(C(=O)NC2CCCCC2)N(C(=O)c2ccco2)c2ccccc2C(C)=O)cc1OC (stereo unspecified),.,.,-5.1*,i,71%*,i
O=C(CCCNC(=O)c1ccc(Cl)cc1)Nc1ccccc1F,.,.,i,i,.,.
Cc1oc(C(=O)O)cc1COc1ccc2c3c(c(=O)oc2c1C)CCC3,9,7,-6.6*,i,43%*,i
O=C(CCC1CCCN(c2ncccn2)C1)NCc1ccc(F)c(F)c1 (stereo unspecified),4,-3,-5.8*,i,64%*,i
CCC(C)(C)n1nnnc1C(c1cc2ccc(C)cc2[nH]c1=O)N1CCN(C)CC1 (stereo unspecified),10,-21,.,.,.,.
CC(C)(C)OC(=O)NCCc1nnc(SCc2ccc(Cl)cc2)o1,5,20,-6.1*,i,65%*,i
COc1cccc(/C(O)=C2/C(=O)C(=O)N(c3ccccn3)C2c2ccc(OC)c(OC)c2)c1 (stereo unspecified),4,12,i,i,.,.
O=S(=O)(Nc1nc2ccccc2s1)c1ccc(Cl)s1,18,0,-5.2*,i,56%*,i
SMILES,PGE2 EP2 inh,EP2 modulator,CHT block,CHT allo act,CHT inh conf,HEK293 MPD ctr
O=C(Cn1cnc2ccccc2c1=O)Nc1nccs1,4,-7,.,.,.,.
Cc1occc1C(=O)N/N=C/c1sc(N2CCOCC2)nc1-c1ccccc1,10,-20,-9.1*,i,i,i
O=C(NC1CCCCC1)[C@@H]1C=CCN1C(=O)c1ccc(F)cc1F,6,-29,.,.,.,.
CC(C)(C)NC(=O)c1ccc(COc2ccccc2Br)o1,6,-43,-6.3*,i,i,i
CCc1ccc(CCC(=O)Nc2ncc(Cc3ccccc3)s2)o1,8,1,.,.,.,.
CC(C)(C)c1cc(C(=O)N/N=C/c2ccc(F)cc2)n(-c2ccccc2)n1,-4,-16,-5.1*,i,68%*,i
CCNC(=S)/N=C(/Nc1ccc(OC)cc1)Nc1nc(C)cc(C)n1,14,15,i,i,.,.
N#Cc1cc2c(nc1SCCC1OCCO1)CCCC2,9,3,.,.,.,.
Cc1cc(C)c(C(=O)/C=C/C=C/c2ccccc2)c(=O)[nH]1,7,-4,i,i,.,.
CCCCCc1nc2sc3c(c2c(=O)n1NC(=O)c1ccc([N+](=O)[O-])cc1)CC(C)(C)OC3,8,-60,-12*,i,28%*,i
O=C(c1ccc(F)cc1)N1CCCc2cc(C(O)CN3CCCCC3)ccc21 (stereo unspecified),5,-27,.,.,.,.
COC(=O)Cn1ccc(N(C)C)c(C#N)c1=O,8,5,-15*,i,8.7%*,i
O=C(C1CCCC1)N1CCC(c2nc3sc4c(c3c(=O)[nH]2)CCCC4)CC1,.,1,.,.,.,.
Cc1ccccc1NC(=S)NNC(=O)c1ccncc1,1,-2,-6.1*,i,61%*,i
O=C(CN1C(=O)c2cccc3cccc1c23)Nc1ccccc1Cl,11,-64,.,.,.,.
CC(=O)N(Cc1c(C#N)c2ccccc2n1C)c1ccccc1,-2,-6,i,i,.,.
Cc1ccc(CNC(=O)c2ccc3c(=O)[nH]c4c(C(=O)NCC5CCCO5)sc(=S)n4c3c2)cc1 (stereo unspecified),7,-70,i,i,.,.
CC1(C)Cc2c(c(=S)nc(-c3ccccc3)n2CCOCCO)CO1,9,13,i,i,.,.
CC(=O)N(C)c1ccc(NC(=O)C(Sc2ccccc2)c2ccccc2)cc1 (stereo unspecified),8,-10,-5.5*,i,65%*,i
CN1CCN(c2ccc([N+](=O)[O-])cc2C(=O)c2ccc(Cl)cc2)CC1,10,2,-5*,i,68%*,i
Cc1[nH]n(-c2ccccc2)c(=O)c1N=Nc1c(O)cc(S(=O)(=O)N(C)C)c2ccccc12,.,.,-8.5*,i,34%*,i
Cc1oc2ccc(OCc3ccc(Cl)cc3)cc2c1C(=O)O,7,-2,-5.1*,i,i,i
CC(C)C(=O)N1C2CCC1CC(O)(c1ccccc1F)C2 (stereo unspecified),10,-4,.,.,.,.
CC1CCN(S(=O)(=O)c2nnc(NC(=O)c3cccc(Cl)c3)s2)CC1,.,.,-6.6*,i,i,i
COc1ccccc1N=NC1=C(O)CC(C)(C)CC1=O,4,6,-5.5*,i,i,i
COc1ccccc1NC(=O)CSc1nnc(-c2ccncc2)n1-c1ccc(C)cc1,12,-23,.,.,.,.
C#CCOCCOCCOCCNc1nc(N2CCN(C(=O)CCCCCCCCCCNC(=O)[C@H]([C@@H](C)CC)n3cc(CCCCCN)nn3)CC2)nc(N2CCN(C(=O)CCCCCCCCCCNC(=O)[C@@H]([C@H](C)CC)n3cc(CCCCCN)nn3)CC2)n1,.,.,i,i,.,.
O=[N+]([O-])c1cc(C(F)(F)F)cc([N+](=O)[O-])c1NN=C1CCCCC1,6,25,i,i,.,.
